Publication PMC4081100, “A DNA-binding-site landscape and regulatory network analysis for NAC transcription factors in Arabidopsis thaliana”

Experiments:
Assay in all cases: universal protein binding microarray (PBM); transcription factors of Arabidopsis thaliana; high values mean tight binding
GST-ANAC092(1-176) = biological target: T1, GST-ANAC092(1-176) (Arabidopsis thaliana, UniProt Q9FKA0 1-176); conditions: protein: recombinant; tags: GST; chain copies: 2; dsDNA, one strand shown
T1 sequence: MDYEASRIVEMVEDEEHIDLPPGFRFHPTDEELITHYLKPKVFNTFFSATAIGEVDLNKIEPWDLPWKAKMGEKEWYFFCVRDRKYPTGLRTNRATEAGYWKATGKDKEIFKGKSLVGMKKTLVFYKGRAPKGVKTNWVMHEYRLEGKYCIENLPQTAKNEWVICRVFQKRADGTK
How it was run: (§1)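 GST-tagged proteins (NAC-domain, full-length or DNA-binding-domain) were induced in cells, with zinc acetate supplied for zinc-finger proteins, then purified on glutathione–Sepharose 4B. Each was tested in duplicate at 200 to 500 nM final on custom all-10-mer Agilent 4 × 180K arrays rendered double-stranded by primer extension. The binding value is the normalised enrichment score (E-score) across gapped and ungapped 8-mers.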

GST-NTL6(1-168) = GST-NTL6(1-168) (Arabidopsis thaliana, UniProt Q9SCK6 1-168); conditions: protein: recombinant; tags: GST; chain copies: 2; dsDNA, one strand shown
How it was run: as §1

GST-ANAC019 NAC domain = biological target: T2, GST-ANAC019 NAC domain (Arabidopsis thaliana, UniProt Q9C932 14-162); conditions: protein: recombinant; tags: GST; chain copies: 2; dsDNA, one strand shown
T2 sequence: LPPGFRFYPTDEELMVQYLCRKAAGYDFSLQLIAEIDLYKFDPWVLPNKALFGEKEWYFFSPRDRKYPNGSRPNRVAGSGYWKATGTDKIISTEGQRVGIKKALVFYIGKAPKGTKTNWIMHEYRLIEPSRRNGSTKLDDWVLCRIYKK
How it was run: as §1

GST-ANAC055(1-171) = biological target: T3, GST-ANAC055(1-171) (Arabidopsis thaliana, UniProt Q9LDY8 1-171); conditions: protein: recombinant; tags: GST; chain copies: 2; dsDNA, one strand shown
T3 sequence: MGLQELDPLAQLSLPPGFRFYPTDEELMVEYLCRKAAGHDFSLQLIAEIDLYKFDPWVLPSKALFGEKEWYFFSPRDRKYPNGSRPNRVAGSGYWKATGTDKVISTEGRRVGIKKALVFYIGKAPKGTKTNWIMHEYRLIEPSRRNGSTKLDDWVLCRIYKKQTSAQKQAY
How it was run: as §1

GST-ATAF1 NAC domain = biological target: T4, GST-ATAF1 NAC domain (Arabidopsis thaliana, UniProt Q39013 7-158); conditions: protein: recombinant; tags: GST; chain copies: 2; dsDNA, one strand shown
T4 sequence: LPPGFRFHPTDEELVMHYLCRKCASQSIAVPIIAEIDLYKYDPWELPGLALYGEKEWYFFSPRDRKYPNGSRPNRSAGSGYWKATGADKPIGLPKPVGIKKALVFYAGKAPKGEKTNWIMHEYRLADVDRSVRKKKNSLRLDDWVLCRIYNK
How it was run: as §1

[1] = biological target: T5, GST-ANAC092(1-285) full length (Arabidopsis thaliana, UniProt Q9FKA0 1-285); conditions: protein: recombinant; tags: GST; chain copies: 2; dsDNA, one strand shown
T5 sequence: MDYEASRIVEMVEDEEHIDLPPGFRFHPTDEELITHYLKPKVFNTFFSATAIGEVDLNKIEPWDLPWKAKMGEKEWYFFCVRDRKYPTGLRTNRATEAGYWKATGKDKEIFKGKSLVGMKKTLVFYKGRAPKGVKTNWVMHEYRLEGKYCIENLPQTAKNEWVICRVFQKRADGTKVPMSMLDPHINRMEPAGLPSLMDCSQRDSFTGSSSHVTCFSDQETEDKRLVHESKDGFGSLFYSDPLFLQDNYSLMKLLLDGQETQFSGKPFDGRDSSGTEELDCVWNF
How it was run: as §1

GST-NAP(1-166) = biological target: T6, GST-NAP(1-166) (Arabidopsis thaliana, UniProt O49255 1-166); conditions: protein: recombinant; tags: GST; chain copies: 2; dsDNA, one strand shown
T6 sequence: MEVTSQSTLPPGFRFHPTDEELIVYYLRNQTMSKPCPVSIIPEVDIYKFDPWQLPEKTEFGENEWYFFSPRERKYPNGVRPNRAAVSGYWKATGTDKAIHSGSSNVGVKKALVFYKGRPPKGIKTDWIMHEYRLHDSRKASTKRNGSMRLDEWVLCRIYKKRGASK
How it was run: as §1

GST-NST2(1-184) = biological target: T7, GST-NST2(1-184) (Arabidopsis thaliana, UniProt Q9M274 1-184); conditions: protein: recombinant; tags: GST; chain copies: 2; dsDNA, one strand shown
T7 sequence: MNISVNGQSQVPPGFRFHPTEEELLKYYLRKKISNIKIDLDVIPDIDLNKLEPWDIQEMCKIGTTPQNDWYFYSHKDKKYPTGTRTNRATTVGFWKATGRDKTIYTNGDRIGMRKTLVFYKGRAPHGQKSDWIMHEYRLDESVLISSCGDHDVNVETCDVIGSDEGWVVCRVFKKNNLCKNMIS
How it was run: as §1

GST-NTL8 NAC domain = biological target: T8, GST-NTL8 NAC domain (Arabidopsis thaliana, UniProt Q9XIN7 14-156); conditions: protein: recombinant; tags: GST; chain copies: 2; dsDNA, one strand shown
T8 sequence: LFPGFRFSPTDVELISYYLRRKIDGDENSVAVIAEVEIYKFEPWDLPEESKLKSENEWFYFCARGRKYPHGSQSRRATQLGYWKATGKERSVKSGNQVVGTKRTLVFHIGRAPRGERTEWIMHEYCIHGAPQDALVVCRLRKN
How it was run: as §1

GST-SND1(1-203) = biological target: T9, GST-SND1(1-203) (Arabidopsis thaliana, UniProt Q9LPI7 1-203); conditions: protein: recombinant; tags: GST; chain copies: 2; dsDNA, one strand shown
T9 sequence: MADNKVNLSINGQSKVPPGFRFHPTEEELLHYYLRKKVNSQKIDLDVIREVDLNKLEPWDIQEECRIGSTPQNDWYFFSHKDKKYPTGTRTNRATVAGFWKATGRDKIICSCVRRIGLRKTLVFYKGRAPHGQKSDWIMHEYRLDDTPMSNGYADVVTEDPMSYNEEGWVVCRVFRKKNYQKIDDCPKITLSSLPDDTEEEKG
How it was run: as §1

GST-VND3 NAC domain = biological target: T10, GST-VND3 NAC domain (Arabidopsis thaliana, UniProt Q9FH59 12-162); conditions: protein: recombinant; tags: GST; chain copies: 2; dsDNA, one strand shown
T10 sequence: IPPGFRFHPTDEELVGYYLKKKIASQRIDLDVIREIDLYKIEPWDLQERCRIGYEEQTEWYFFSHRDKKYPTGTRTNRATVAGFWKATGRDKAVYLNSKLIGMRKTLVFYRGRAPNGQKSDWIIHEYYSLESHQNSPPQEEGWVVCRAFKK
How it was run: as §1

GST-VND7 NAC domain = biological target: T11, GST-VND7 NAC domain (Arabidopsis thaliana, UniProt Q9C8W9 9-158); conditions: protein: recombinant; tags: GST; chain copies: 2; dsDNA, one strand shown
T11 sequence: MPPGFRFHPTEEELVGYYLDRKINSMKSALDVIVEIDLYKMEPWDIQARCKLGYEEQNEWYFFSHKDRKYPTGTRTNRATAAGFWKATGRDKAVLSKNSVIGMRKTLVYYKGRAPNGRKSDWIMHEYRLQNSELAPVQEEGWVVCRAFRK
How it was run: as §1

GST-WRKY1(266-371) = GST-WRKY1(266-371) (Arabidopsis thaliana, UniProt Q9SI37 266-371); conditions: protein: recombinant; tags: GST; dsDNA, one strand shown
How it was run: as §1

Chain of GST-NTL6(1-168) (Q9SCK6 1-168): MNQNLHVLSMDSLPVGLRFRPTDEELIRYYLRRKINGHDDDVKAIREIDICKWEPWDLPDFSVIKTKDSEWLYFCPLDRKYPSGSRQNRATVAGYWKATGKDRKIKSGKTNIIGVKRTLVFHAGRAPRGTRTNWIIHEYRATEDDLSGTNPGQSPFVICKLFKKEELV
Chain of GST-WRKY1(266-371) (Q9SI37 266-371): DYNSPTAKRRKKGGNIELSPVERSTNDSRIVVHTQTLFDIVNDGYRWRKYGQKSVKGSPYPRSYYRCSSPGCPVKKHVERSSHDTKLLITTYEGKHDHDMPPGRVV

| Sequence | binding signal (GST-ANAC092(1-176)) | binding signal (GST-NTL6(1-168)) | binding signal (GST-ANAC019 NAC domain) | binding signal (GST-ANAC055(1-171)) | binding signal (GST-ATAF1 NAC domain) | binding signal [1] | binding signal (GST-NAP(1-166)) | binding signal (GST-NST2(1-184)) | binding signal (GST-NTL8 NAC domain) | binding signal (GST-SND1(1-203)) | binding signal (GST-VND3 NAC domain) | binding signal (GST-VND7 NAC domain) | binding signal (GST-WRKY1(266-371)) |
| --- | --- | --- | --- | --- | --- | --- | --- | --- | --- | --- | --- | --- | --- |
| AAATTGAC | 0.173 E-score | 0.156 E-score | 0.134 E-score | 0.213 E-score | 0.228 E-score | 0.139 E-score | 0.136 E-score | 0.194 E-score | 0.0641 E-score | 0.2 E-score | 0.228 E-score | 0.0875 E-score | 0.45 E-score |
| AATTACGT | 0.439 E-score | 0.142 E-score | 0.472 E-score | 0.446 E-score | 0.435 E-score | 0.421 E-score | 0.454 E-score | 0.352 E-score | 0.205 E-score | 0.42 E-score | 0.47 E-score | 0.46 E-score | 0.185 E-score |
| AGACGTGA | 0.217 E-score | 0.0777 E-score | 0.425 E-score | 0.368 E-score | 0.356 E-score | 0.272 E-score | 0.223 E-score | 0.157 E-score | 0.116 E-score | 0.25 E-score | 0.358 E-score | 0.348 E-score | 0.116 E-score |
| ACGTAAGT | 0.357 E-score | 0.212 E-score | 0.418 E-score | 0.402 E-score | 0.407 E-score | 0.39 E-score | 0.344 E-score | 0.233 E-score | 0.125 E-score | 0.35 E-score | 0.414 E-score | 0.42 E-score | 0.112 E-score |
| ATTACGTG | 0.457 E-score | 0.112 E-score | 0.468 E-score | 0.432 E-score | 0.372 E-score | 0.462 E-score | 0.419 E-score | 0.296 E-score | 0.146 E-score | 0.252 E-score | 0.446 E-score | 0.437 E-score | 0.127 E-score |
| ATTTCCCC | 0.143 E-score | 0.221 E-score | 0.13 E-score | 0.101 E-score | 0.0697 E-score | 0.175 E-score | 0.0823 E-score | 0.17 E-score | 0.428 E-score | 0.199 E-score | 0.205 E-score | 0.153 E-score | 0.116 E-score |
